Entries with a potency or affinity are not part of this list.

In the test the test system is Cryptococcus neoformans. To be noted: Concentration 32 ug.mL-1; ASSAY_TEST Inhibition of Fungal Growth; detection method Resazurin; Absorption (OD600-OD570); plate type 384well; NBS; CORNING #3640. Background: Resazurin is reduced to fluorescent resorufin, in cell work by metabolically active cells.
In the case of `COc1ccc(NC(=O)Cn2nc3ccc(SCc4ccc(Cl)cc4)nn3c2=O)cc1OC`, the Inhibition (as a rule, the change of the read-out against control, counted positive when it falls) is -6.53%.

`CC(C)c1nnc2c(SCC(=O)Nc3ccccc3F)nc3ccccc3n12`: the Inhibition is -27.54%.

`Cc1ccc(Cn2c(=O)c3ccccc3n3c(=O)n(CC(=O)Nc4ccc5c(c4)OCCO5)nc23)cc1`: the Inhibition is listed as -21.97%.

For the compound `Cc1ccc(N(Cc2cccc(C)c2)S(=O)(=O)c2cccn3c(C)nnc23)cc1`, the Inhibition was -6.62%.

On to `O=C(Cn1nc2c(Sc3cccc(F)c3)nccn2c1=O)Nc1cccc(C(F)(F)F)c1`, for which the Inhibition is recorded as -9.77%.

As to `Cc1ccc(-c2nc(CSc3nc4ccccc4n4c(C(C)C)nnc34)c(C)o2)cc1`, the Inhibition is -13.81%.

On to `CCOc1ccc(-n2ccn3c(SCc4cccc(C(F)(F)F)c4)nnc3c2=O)cc1`, for which the Inhibition is listed as -7.62%.

`C=Cc1ccc(Cn2nc3c(=O)n(-c4cccc(Cl)c4C)ccn3c2=O)cc1`: the Inhibition is -8.23%.

As to `O=C(Cn1nc2ccc(C(=O)NCc3ccccc3)cn2c1=O)Nc1ccc(Br)cc1`, the Inhibition was -19.25%.

As to `COC(=O)c1cccc(NC(=O)Cn2nc3ccc(-c4ccccc4)nn3c2=O)c1`, the Inhibition was -15.91%.

Turning to `COc1ccc2[nH]cc(C(=O)CSc3nnc4c(=O)n(-c5cccc(Cl)c5C)ccn34)c2c1`, the Inhibition is -9.58%.

As to `COc1ccc(-c2cc3c4nnc(SCC(=O)NCc5ccc(C)cc5)n4ccn3n2)cc1`, the Inhibition is given as -10.46%.

In the case of `Cc1ccc(-c2ccc3nn(Cc4nc(-c5ccc(Cl)cc5)no4)c(=O)n3n2)cc1C`, the Inhibition is -12.88%.

As to `Cc1nnc2ccc(S(=O)(=O)N(Cc3cccc(F)c3)c3cccc(Cl)c3)cn12`, the Inhibition is recorded as -11.05%.

In the case of `O=C(CSc1nnc2c3cc(-c4ccc(F)cc4)nn3ccn12)NCCc1ccccc1`, the Inhibition is reported as -23.19%.

With `COc1ccc(NC(=O)Cn2nc3ccc(SC(C)C)nn3c2=O)cc1OC`, the Inhibition is listed as -1.1%.

With `CCCCOc1ccc(-c2cc3c4nnc(SCC(=O)NCc5ccc(OC)cc5)n4ccn3n2)cc1`, the Inhibition is -16.44%.

Take `CCCn1c(=O)c2ccc(C(=O)NC3CCCCC3)cc2n2c(=O)n(CC#N)nc12`: the Inhibition is reported as -10.2%.

For `CCc1ccc(NC(=O)Cn2nc3c(Sc4ccccc4)nccn3c2=O)cc1`, the Inhibition was -8.51%.

With `O=c1c2nnc(SCc3ccc(Cl)cc3)n2ccn1-c1ccc(F)cc1`, the Inhibition was -5.79%.

Consider `O=S(=O)(c1cccn2cnnc12)N(Cc1cccc(Cl)c1)c1cc(F)cc(F)c1`, for which the Inhibition was -7.91%.

On to `COc1ccc(-c2cc3c4nn(CC(=O)Nc5ccccc5)c(=O)n4ccn3n2)cc1`, for which the Inhibition is recorded as -7.06%.

Regarding `COc1cccc(CN(c2ccccc2)S(=O)(=O)c2ccc3nncn3c2)c1`, the Inhibition was -7.16%.

For `Cc1ccc(-c2ccc3nnc(CCC(=O)NCc4ccc(C(F)(F)F)cc4)n3n2)cc1C`, the Inhibition is given as -1.58%.

Consider `O=C(Cn1nc2ccc(Sc3ccccc3)nn2c1=O)N1CCN(c2ccc(F)cc2)CC1`, for which the Inhibition is -5.51%.

With `CCOc1ccc(C(=O)CSc2nnc3c(=O)n(-c4ccc(OCC)cc4)ccn23)cc1`, the Inhibition is reported as -6.09%.

Take `COc1ccc(CNC(=O)CSc2nnc3c4cc(-c5ccc(C)cc5)nn4ccn23)cc1OC`: the Inhibition was -20.85%.

Take `COc1cccc(-c2nc(CSc3nc4ccccc4n4c(C(C)C)nnc34)c(C)o2)c1OC`: the Inhibition is on record as -8.54%.

Turning to `Cc1cc(C)cc(Nc2nc(C)cc3nn(CC(=O)N(C)c4cccc(C)c4)c(=O)n23)c1`, the Inhibition was -3.53%.

As to `COc1cc(NC(=O)Cn2nc3c(N4CCCC(C)C4)nccn3c2=O)cc(OC)c1` (stereo not given), the Inhibition is given as -46.51%.

For `CCCCOc1ccc(-c2cc3c4nnc(SCC(=O)Nc5ccc(CC)cc5)n4ccn3n2)cc1`, the Inhibition was -11.7%.

For the compound `COc1ccc(NC(=O)Cn2c(=O)c3nnc(C)n3c3ccccc32)cc1Cl`, the Inhibition was -20.99%.

In the case of `CC(=O)c1cccc(NC(=O)CSc2nc3ccccc3n3c(C)nnc23)c1`, the Inhibition was -6.11%.

Turning to `CCCCOc1ccc(-c2cc3c4nnc(SCC(=O)Nc5ccc(Cl)cc5)n4ccn3n2)cc1`, the Inhibition is -15.55%.

In the case of `CCCc1nnc2c(=O)n(CC(=O)Nc3ccc4c(c3)OCCO4)c3ccccc3n12`, the Inhibition is reported as -31.27%.

Take `COc1ccccc1-n1ccn2c(SCc3cccc(Cl)c3)nnc2c1=O`: the Inhibition is given as -7.59%.

Consider `O=C(Cn1nc2c3cc(F)ccc3ncn2c1=O)Nc1ccc2c(c1)OCO2`, for which the Inhibition is -3.11%.

With `O=C(Cn1nc2c(SCc3ccccc3)nccn2c1=O)NCc1ccc(Cl)cc1`, the Inhibition is -17.24%.

Turning to `COc1ccccc1NC(=O)Cn1nc2c(SCc3ccccc3)nccn2c1=O`, the Inhibition was -17.11%.

With `CCOC(=O)c1ccc(NC(=O)CSc2nnc3c4cc(-c5ccc(OC)cc5)nn4ccn23)cc1`, the Inhibition is listed as -22.98%.

(Values after ChEMBL document CHEMBL4513146, “CO-ADD screening of Karazin Kharkiv National University (Ukraine) compounds”.)
